Experimental data reported in PubChem BioAssay AID1159580 (chemical genetic matrix, 2015).
Hit rate of the full screen: of about 5,500 compounds, about 2,000 (36%) were called active. Another 18% or so got no clear call; they are omitted. Rule as the data show it: active = normalized growth mostly below about 0.91 (no sharp cut-off); inconclusive = no clear call, values can overlap the other calls; inactive = mostly above about 0.92. The list shows a part of the results.

Experiment: chemical genetic growth profiling, strain panel (AID 1159580);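 also: tested at 20 µM; growth read once vehicle control cultures reached saturation at 30 °C; 1 = growth at the plate median or of vehicle wells; lower values mean less growth of the strain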
Conditions: S. cerevisiae deletion strains, growth OD
[1] = locus YBR229C, strain ROT2, stronger effect = lower value
[2] = locus YDL101C, strain DUN1, stronger effect = lower value
[3] = locus YJL095W, strain BCK1, stronger effect = lower value
[4] = locus YJR043C, strain POL32, stronger effect = lower value
[5] = locus YJR075W, strain HOC1, stronger effect = lower value
[6] = locus YKL190W, strain CNB1, stronger effect = lower value
[7] = locus YLR039C, strain RIC1, stronger effect = lower value
[8] = locus YLR262C, strain YPT6, stronger effect = lower value
[9] = locus YMR307W, strain GAS1, stronger effect = lower value
[10] = locus YOR061W, strain CKA2, stronger effect = lower value
[11] = locus YHR030C, strain SLT2, stronger effect = lower value
[12] = locus YMR263W, strain SAP30, stronger effect = lower value
[13] = locus YNL153C, strain GIM3, stronger effect = lower value
[14] = locus YPL055C, strain LGE1, stronger effect = lower value

Measured: normalized growth

C/C=C(\C)C(=O)OC1[C@@H]2C=C3C4CC(=O)O[C@@H](c5ccoc5)[C@]4(C)CCC3[C@@](C)(C2=O)[C@@H](C(O)C(=O)OC)C1(C)C (stereo partly drawn)
inactive: locus YBR021W, strain FUR4, stronger effect = lower value 1 | [1] 0.997 | locus YCL029C, strain bik1, stronger effect = lower value 1.01 | locus YDL035C, strain GPR1, stronger effect = lower value 0.994 | locus YDL074C, strain BRE1, stronger effect = lower value 1.03 | [2] 1.01 | locus YDL134C, strain PPH21, stronger effect = lower value 1.01 | locus YDL185W, strain tfp1, stronger effect = lower value 1.02 | locus YDL192W, strain arf1, stronger effect = lower value 1.01 | locus YDR101C, strain arx1, stronger effect = lower value 1.01 | locus YDR162C, strain NBP2, stronger effect = lower value 1.01 | locus YDR318W, strain mcm21, stronger effect = lower value 1.02 | locus YDR388W, stronger effect = lower value 1.02 | locus YDR502C, strain sam2, stronger effect = lower value 1.03 | locus YER110C, stronger effect = lower value 1.01 | locus YER155C, strain BEM2, stronger effect = lower value 1 | locus YER167W, strain BCK2, stronger effect = lower value 0.994 | locus YGL078C, strain dbp3, stronger effect = lower value 1.03 | locus YGL086W, strain mad1, stronger effect = lower value 1.01 | locus YGL248W, strain PDE1, stronger effect = lower value 1 | locus YGR135W, strain pre9, stronger effect = lower value 1.03 | locus YGR252W, strain gcn5, stronger effect = lower value 1.02 | locus YHR079C, strain IRE1 (second series), stronger effect = lower value 1.03 | locus YHR094C, strain hxt1, stronger effect = lower value 1.03 | locus YHR129C, strain ARP1, stronger effect = lower value 1 | locus YHR200W, strain rpn10, stronger effect = lower value 1.02 | locus YIL066C, strain RNR3, stronger effect = lower value 0.997 | locus YIL073C, strain SPO22, stronger effect = lower value 1.05 | locus YIL125W, strain kgd1, stronger effect = lower value 1.01 | locus YIR030C, strain dcg1, stronger effect = lower value 1.02 | [3] 1.03 | locus YJL134W, strain LCB3, stronger effect = lower value 1.01 | locus YJL168C, strain set2, stronger effect = lower value 1.02 | locus YJL187C, strain SWE1 (second series), stronger effect = lower value 1.02 | [4] 0.983 | [5] 1.02 | locus YKL009W, strain mrt4, stronger effect = lower value 1 | locus YKL068W, stronger effect = lower value 1.01 | locus YKL085W, strain MDH1 (second series), stronger effect = lower value 0.996 | locus YKL085W, strain MDH1, stronger effect = lower value 0.996 | [6] 1 | locus YKR001C, strain vps1, stronger effect = lower value 1.03 | [7] 1 | locus YLR058C, strain SHM2, stronger effect = lower value 1 | locus YLR102C, strain apc9, stronger effect = lower value 1.01 | [8] 0.97 | locus YLR268W, strain sec22, stronger effect = lower value 1.02 | locus YLR342W, strain FKS1 (second series), stronger effect = lower value 0.998 | locus YLR371W, strain rom2, stronger effect = lower value 1.02 | locus YLR418C, strain cdc73, stronger effect = lower value 1.05 | locus YML016C, strain PPZ1, stronger effect = lower value 0.999 | locus YML032C, strain rad52, stronger effect = lower value 1.02 | locus YML124C, strain tub3, stronger effect = lower value 1.01 | locus YMR078C, strain ctf18, stronger effect = lower value 1.01 | locus YMR223W, strain ubp8, stronger effect = lower value 1.02 | [9] 0.998 | locus YNL067W, strain RPL9B, stronger effect = lower value 1.02 | locus YNL128W, strain TEP1, stronger effect = lower value 1 | locus YNL233W, strain BNI4, stronger effect = lower value 1.05 | locus YNL250W, strain rad50, stronger effect = lower value 1.01 | locus YNL271C, strain bni1, stronger effect = lower value 1.02 | locus YNL298W, strain CLA4, stronger effect = lower value 1.01 | locus YNL307C, strain MCK1, stronger effect = lower value 1.01 | locus YNR052C, strain pop2, stronger effect = lower value 1.03 | locus YOL006C, strain TOP1, stronger effect = lower value 0.976 | locus YOL012C, strain htz1 1.07 | locus YOL147C, strain pex11, stronger effect = lower value 1.01 | [10] 1 | locus YOR069W, strain VPS5, stronger effect = lower value 1 | locus YOR136W, strain idh2, stronger effect = lower value 1.01 | locus YOR144C, strain elg1, stronger effect = lower value 1.01 | locus YOR184W, strain ser1, stronger effect = lower value 1 | locus YOR316C, strain cot1, stronger effect = lower value 1.01 | locus YPR119W, strain clb2, stronger effect = lower value 1.02 | locus YPR141C, strain kar3, stronger effect = lower value 1.02 | locus YPR163C, strain tif3, stronger effect = lower value 1.01 | locus YPR167C, strain met16, stronger effect = lower value 1.02 | strain wtn01, stronger effect = lower value 0.994

N#Cc1c(N)sc2c1CCc1ccccc1-2
inactive: locus YAR019C, strain CDC15, stronger effect = lower value 0.896 | locus YBR135W, strain CKS1, stronger effect = lower value 0.898 | locus YBR136W, strain MEC1, stronger effect = lower value 0.896 | locus YBR160W, strain CDC28, stronger effect = lower value 0.905 | locus YDL028C, strain MPS1, stronger effect = lower value 0.898 | [2] 0.929 | locus YDL108W, strain KIN28, stronger effect = lower value 0.898 | locus YDR054C, strain cdc34, stronger effect = lower value 0.89 | locus YFL009W, strain cdc4, stronger effect = lower value 0.903 | locus YFL029C, strain CAK1, stronger effect = lower value 0.891 | locus YFR019W, strain FAB1, stronger effect = lower value 0.833 | locus YGR092W, strain DBF2, stronger effect = lower value 0.545 | locus YHR079C, strain IRE1, stronger effect = lower value 0.593 | locus YIL147C, strain SLN1, stronger effect = lower value 0.894 | [3] 0.508 | locus YJL128C, strain PBS2, stronger effect = lower value 0.918 | locus YNL222W, strain SSU72, stronger effect = lower value 0.897 | locus YOL078W, strain AVO1, stronger effect = lower value 0.898 | locus YOR231W, strain MKK1, stronger effect = lower value 0.653 | locus YOR329C, strain SCD5, stronger effect = lower value 0.91 | locus YPL256C, strain CLN2, stronger effect = lower value 0.97 | locus YPR025C, strain CCL1, stronger effect = lower value 0.911 | locus YPR106W, strain ISR1, stronger effect = lower value 0.918 | locus YPR111W, strain DBF20, stronger effect = lower value 0.912 | strain NNK1, stronger effect = lower value 0.915 | strain TSCII, stronger effect = lower value 0.899
active: locus YBL105C, strain PKC1, stronger effect = lower value 0.897 | locus YDL017W, strain CDC7, stronger effect = lower value 0.899 | locus YDL132W, strain cdc53, stronger effect = lower value 0.884 | locus YDL214C, strain PRR2, stronger effect = lower value 0.671 | locus YDR052C, strain DBF4, stronger effect = lower value 0.905 | locus YDR226W, strain ADK1, stronger effect = lower value 0.887 | locus YDR477W, strain SNF1, stronger effect = lower value 0.546 | locus YER123W, strain YCK3, stronger effect = lower value 0.596 | locus YER133W, strain GLC7, stronger effect = lower value 0.499 | locus YFR003C, strain YPI1, stronger effect = lower value 0.894 | locus YFR028C, strain CDC14, stronger effect = lower value 0.884 | locus YGR040W, strain KSS1, stronger effect = lower value 0.452 | locus YGR052W, strain FMP48, stronger effect = lower value 0.508 | [11] 0.479 | locus YHR082C, strain KSP1, stronger effect = lower value 0.568 | locus YHR205W, strain SCH9, stronger effect = lower value 0.558 | locus YJL157C, strain FAR1, stronger effect = lower value 0.605 | locus YJR016C, strain ILV3, stronger effect = lower value 0.892 | locus YJR066W, strain TOR1 (second series), stronger effect = lower value 0.474 | locus YJR066W, strain TOR1, stronger effect = lower value 0.458 | locus YKL048C, strain ELM1, stronger effect = lower value 0.798 | locus YKL067W, strain YNK1, stronger effect = lower value 0.664 | locus YKL101W, strain HSL1, stronger effect = lower value 0.66 | locus YKL193C, strain SDS22, stronger effect = lower value 0.888 | locus YKL203C, strain TOR2, stronger effect = lower value 0.489 | locus YLR113W, strain HOG1, stronger effect = lower value 0.806 | locus YLR133W, strain CKI1, stronger effect = lower value 0.593 | locus YLR403W, strain SFP1, stronger effect = lower value 0.401 | locus YML070W, strain DAK1, stronger effect = lower value 0.642 | locus YMR001C, strain CDC5, stronger effect = lower value 0.886 | locus YMR205C, strain PFK2 (second series), stronger effect = lower value 0.69 | locus YMR277W, strain FCP1, stronger effect = lower value 0.88 | locus YNL006W, strain LST8, stronger effect = lower value 0.903 | locus YNL020C, strain ARK1, stronger effect = lower value 0.611 | locus YNL161W, strain CBK1, stronger effect = lower value 0.898 | locus YNL183C, strain NPR1, stronger effect = lower value 0.492 | locus YNL207W, strain RIO2, stronger effect = lower value 0.867 | locus YNL307C, strain MCK1 (second series), stronger effect = lower value 0.508 | locus YOL136C, strain PFK27, stronger effect = lower value 0.636 | [10] 0.616 | locus YOR119C, strain RIO1, stronger effect = lower value 0.506 | locus YPL031C, strain PHO85, stronger effect = lower value 0.464 | locus YPL153C, strain RAD53, stronger effect = lower value 0.494 | locus YPL204W, strain HRR25, stronger effect = lower value 0.491 | locus YPL209C, strain IPL1, stronger effect = lower value 0.888

COc1ccc(-c2ccc(N)[n+](CCCC(=O)O)n2)cc1
inactive: locus YAL040C, strain CLN3, stronger effect = lower value 1.05 | locus YCL061C, strain MRC1 (second series), stronger effect = lower value 1 | locus YDR363W, strain ESC2, stronger effect = lower value 1.01 | locus YER002W, strain NOP16, stronger effect = lower value 0.993 | [12] 1.01 | [9] 1.01 | [13] 1.03 | locus YNL175C, strain NOP13, stronger effect = lower value 1 | locus YNL197C, strain WHI3, stronger effect = lower value 1.01 | locus YNL224C, strain SQS1, stronger effect = lower value 1.01 | locus YOR083W, strain WHI5 (second series), stronger effect = lower value 1.02 | [14] 1.01

COc1ccc(/C(C)=N\NC2=NCCCN2)cc1
inactive: locus YAL013W, strain DEP1, stronger effect = lower value 1 | [1] 1.01 | locus YCL061C, strain MRC1, stronger effect = lower value 1 | [2] 1.03 | locus YDR150W, strain NUM1, stronger effect = lower value 0.999 | locus YEL061C, strain CIN8, stronger effect = lower value 0.991 | locus YGR078C, strain PAC10, stronger effect = lower value 1 | [11] 0.987 | locus YHR087W, strain rtc3, stronger effect = lower value 0.993 | locus YJL187C, strain SWE1, stronger effect = lower value 1.01 | [4] 0.998 | [5] 0.986 | [6] 0.973 | [7] 0.957 | locus YLR058C, strain SHM2 (second series), stronger effect = lower value 0.991 | locus YLR085C, strain ARP6, stronger effect = lower value 0.982 | [8] 0.978 | locus YML094W, strain GIM5, stronger effect = lower value 1.08 | locus YMR219W, strain ESC1, stronger effect = lower value 0.997 | [12] 1 | [13] 1.01 | locus YNL298W, strain CLA4 (second series), stronger effect = lower value 0.966 | locus YNL322C, strain KRE1, stronger effect = lower value 1 | locus YNR030W, strain Alg12, stronger effect = lower value 0.993 | [14] 1.01 | locus YPL241C, strain CIN2, stronger effect = lower value 1.03 | locus YPR135W, strain CTF4, stronger effect = lower value 1.04
